Assay results from PubChem BioAssay AID485284 (NMMLSC, 2010).
Results with a measured potency or affinity are listed apart.

Assay: inhibitors of CD8+ T cell–vesicle binding, dose response, mouse 2C CD8+ T cells, flow cytometry (AID 485284);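 further: drosophila derived vesicles carrying Ld MHC with QL9 peptide plus B7-1 and ICAM-1; vesicle binding seen as anti-B7-1 PE fluorescence on CD8 gated cells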
Settings: 2C mouse CD8+ T cell-exosome binding; at 45 µM (top of the series)

**Q.** Which binding remaining, % of control does the source give for `C=CCNC(=S)Nc1sc2c(c1C(N)=O)CCCC2` here?
**A.** The binding remaining, % of control was 163%.

**Q.** Which binding remaining, % of control does the source give for `CCOc1ccc(Cl)cc1/C=N/NC(=O)c1ccccc1` here?
**A.** Its binding remaining, % of control is 35.5%.

**Q.** Which binding remaining, % of control does the source give for `O=C(/C=C/c1ccccc1Cl)NCCc1ccccc1` here?
**A.** The binding remaining, % of control was 116%.

**Q.** With `CC1CCN(S(=O)(=O)c2csc(C(=O)Nc3ccccc3)c2)CC1` as the compound, how does the binding remaining, % of control read?
**A.** Its binding remaining, % of control is 61.2%.

**Q.** Which binding remaining, % of control does the source give for `CCN(CC)C(=O)N1CCN(S(=O)(=O)c2ccc(C)cc2)CC1` here?
**A.** Its binding remaining, % of control is 112%.

**Q.** Which binding remaining, % of control does the source give for `Cc1ccc(NC(=O)COC(=O)CCc2c[nH]c3ccccc23)c(C)c1` here?
**A.** The binding remaining, % of control was 138%.

**Q.** With `COc1ccc([C@H]2CC(=O)C=C(c3c(C)cc(C)cc3C)C2)cc1` as the compound, how does the binding remaining, % of control read?
**A.** The binding remaining, % of control was 56.3%.

**Q.** Which binding remaining, % of control does the source give for `COc1ccc(NC(=O)Cc2ccc(C)c(C)c2)cc1S(=O)(=O)N1CCCCC1` here?
**A.** Its binding remaining, % of control is 32.4%.

**Q.** For `Cc1ccccc1C(=O)N1CCC(C(=O)Nc2ccc(C)c(S(=O)(=O)N3CCCCC3)c2)CC1`, which binding remaining, % of control is on record?
**A.** Its binding remaining, % of control is 134%.

**Q.** For `Cc1ccc(C(C)C)c(OCC(=O)N2CCN(c3ncccn3)CC2)c1`, which binding remaining, % of control is on record?
**A.** Its binding remaining, % of control is 17.4%.

**Q.** For `CCCCN(C(=O)COC(=O)c1ccc(C=O)cc1)c1c(N)n(CCC)c(=O)[nH]c1=O`, which binding remaining, % of control is on record?
**A.** The binding remaining, % of control was 50.1%.

**Q.** With `O=C(c1ccc(N2C(=O)C3CC=C(Cl)CC3C2=O)cc1)N1CCCCC1` (stereo not drawn) as the compound, how does the binding remaining, % of control read?
**A.** Its binding remaining, % of control is 18.5%.

**Q.** For `O=S(=O)(c1ccc(F)cc1)N1CCC(O)(c2ccc3c(c2)OCO3)CC1`, which binding remaining, % of control is on record?
**A.** The binding remaining, % of control was 108%.

**Q.** For `O=C(/C=C/c1ccc(Br)cc1)c1ccc(NC(=O)c2ccco2)cc1`, which binding remaining, % of control is on record?
**A.** The binding remaining, % of control was 98.2%.

**Q.** Which binding remaining, % of control does the source give for `CN1CCN(S(=O)(=O)c2cccc(C(=O)Nc3cc(C(F)(F)F)ccc3N3CCCCC3)c2)CC1` here?
**A.** Its binding remaining, % of control is 51.4%.

**Q.** Which binding remaining, % of control does the source give for `CCC(C)S(=O)(=O)c1snnc1C` (stereo not drawn) here?
**A.** Its binding remaining, % of control is 164%.

**Q.** Which binding remaining, % of control does the source give for `CS(=O)(=O)NCc1ccccc1Br` here?
**A.** The binding remaining, % of control was 95.9%.

**Q.** For `COc1ccc(NC(=O)[C@H](C)NC(=O)C2CCN(S(=O)(=O)c3ccc(C)cc3)CC2)cc1`, which binding remaining, % of control is on record?
**A.** Its binding remaining, % of control is 108%.

**Q.** With `CN1CCN(S(=O)(=O)c2ccc(C(=O)Nc3ccccc3)cc2)CC1` as the compound, how does the binding remaining, % of control read?
**A.** Its binding remaining, % of control is 124%.

**Q.** For `O=C(CN1C(=O)NC2(CCCCCC2)C1=O)N1CCN(c2ccccc2)CC1`, which binding remaining, % of control is on record?
**A.** Its binding remaining, % of control is 158%.

**Q.** For `COc1cc(F)c(C2=CC(=O)C[C@H](c3ccc(F)cc3)C2)cc1F`, which binding remaining, % of control is on record?
**A.** The binding remaining, % of control was 108%.

**Q.** With `Cc1cccc(OCC(=O)Nc2ccccc2C(=O)N2CCOCC2)c1` as the compound, how does the binding remaining, % of control read?
**A.** Its binding remaining, % of control is 161%.

**Q.** Which binding remaining, % of control does the source give for `CCOc1ccc(NC(=O)CN(C)C(=O)C2CC(=O)N(Cc3ccco3)C2)cc1OCC` (stereo not drawn) here?
**A.** Its binding remaining, % of control is 145%.

**Q.** For `CC(=O)Nc1ccc(S(=O)(=O)NC2CCSc3ccccc32)cc1` (stereo not drawn), which binding remaining, % of control is on record?
**A.** Its binding remaining, % of control is 273%.

**Q.** With `Cc1noc(C)c1C(=O)OC(C)C(=O)N1CCc2ccccc21` (stereo not drawn) as the compound, how does the binding remaining, % of control read?
**A.** Its binding remaining, % of control is 96.2%.

**Q.** For `O=C(Cc1cccs1)Nc1cc(S(=O)(=O)N2CCCCC2)ccc1Cl`, which binding remaining, % of control is on record?
**A.** Its binding remaining, % of control is 121%.

**Q.** With `NC(=O)NC(=O)COC(=O)CN1C(=O)C2CCCCC2C1=O` (stereo not drawn) as the compound, how does the binding remaining, % of control read?
**A.** Its binding remaining, % of control is 164%.

**Q.** Which binding remaining, % of control does the source give for `O=C(c1ccco1)N1CCN(C(c2ccccc2Cl)c2nnnn2Cc2ccco2)CC1` (stereo not drawn) here?
**A.** The binding remaining, % of control was 17.4%.

**Q.** For `COc1ccc(CNC(=O)COC(=O)CCN2C(=O)C3CC=CCC3C2=O)cc1OC` (stereo not drawn), which binding remaining, % of control is on record?
**A.** Its binding remaining, % of control is 190%.

**Q.** For `COc1ccc([C@H]2CC(=O)C=C(c3ccc4c5c(cccc35)CC4)C2)cc1`, which binding remaining, % of control is on record?
**A.** Its binding remaining, % of control is 119%.

**Q.** Which binding remaining, % of control does the source give for `CCOC(=O)N1CCC(=NNc2ncc(C(F)(F)F)cc2Cl)CC1` here?
**A.** Its binding remaining, % of control is 24.2%.

**Q.** For `COc1ccc(-c2cc(=O)c3cc(O)ccc3o2)cc1`, which binding remaining, % of control is on record?
**A.** The binding remaining, % of control was 110%.

**Q.** With `CCOC(=O)N1CCN(C(=O)c2ccc(CS(=O)Cc3ccc(C)cc3)o2)CC1` (stereo not drawn) as the compound, how does the binding remaining, % of control read?
**A.** Its binding remaining, % of control is 44.7%.
